Assay [1] in a line: CCTE_Harrill_HTTr_Viability_MCF7: CCTE's 6-hour Cell Viability Assessment for the High-Throughput Transcriptomics (HTTr) Platform, in MCF-7 cells cultured in DMEM + 10% fetal bovine serum, Harrill Lab (AID 2284010). A digest of the protocol: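 PI exclusion, high-content imaging; 8-pt dilution series, 6 h exposure; bidirectional fit vs DMSO (neg. ctrl/baseline); gain of signal = loss of membrane integrity.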

Assay [2] in a line: CCTE_Harrill_HTTr_Apoptosis_MCF7: CCTE's 6-hour Apoptosis Assessment for the High-Throughput Transcriptomics (HTTr) Platform, in MCF-7 cells cultured in DMEM + 10% fetal bovine serum, Harrill Lab (AID 2284011). A digest of the protocol:
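MCF-7 (DMEM + 10% FBS), 384-well; 8-pt dilution series, 6 h chemical exposure; caspase-3/7 activation via CellEvent Caspase 3/7 Green, HCI; bidirectional fit vs DMSO.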

Assay [3] can be described thus: CCTE_Harrill_HTTr_CellCount_MCF7: CCTE's Cell Proliferation Assessment for the High-Throughput Transcriptomics (HTTr) Platform, Harrill Lab (AID 2284012; active = hit-call score of the fitted dose curve at least 0.9, where 1 is the maximum;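 note: count of Hoechst-stained nuclei per well by high-content imaging in MCF-7 cells; cells exposed to compound for six hours; intended direction is loss of nuclei count meaning fewer cells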). The method in brief: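 Readout: Hoechst nuclear count by high-content imaging. MCF-7, 8-point dilution series, 6 h exposure. Bidirectional fit vs DMSO baseline.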
A short description of assay [4]: CCTE_Deisenroth_AIME_384WELL_CTox_Active: Cytotoxicity Assessment (CTOX) in CCTE's 384-well Estrogen Receptor Transactivation Assay with AIME metabolic competence (metabolism positive), Deisenroth Lab (AID 2284037; active = hit-call score of the fitted dose curve at least 0.9, where 1 is the maximum;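 note: chemicals first conditioned 2 h by alginate-bound induced rat liver S9 before cells; activity means signal loss indicating cell death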). The method in brief:
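Chemicals pre-incubated 2 hours with alginate-immobilised phenobarbital/beta-naphthoflavone-induced male Sprague Dawley rat liver S9, then conditioned medium applied 24 hour to VM7Luc4E2 cells. Viability by fluorogenic protease substrate; 10-point series 0.002 - 200 uM.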

Assay [5] is described as follows: CCTE_Shafer_MEA_dev_firing_rate_mean: CCTE's Neural Network Formation Assay for Mean Firing Rate, Shafer Lab (AID 2284031).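 For AC50: curve fitted for loss of firing so AC50 reflects decreased mean firing rate.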 The method in brief:
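Read-out: spike count/recording length, averaged over active electrodes, then AUC across days 5, 7, 9, 12. Rat cortical cultures on MEA; continuous 12-day exposure, media and treatment renewed DIV 5, 9; DMSO baseline.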

The nature of assay [6]: CCTE_Shafer_MEA_dev_per_burst_spike_percent: CCTE's Neural Network Formation Assay for Percent of Spikes in a Burst, Shafer Lab (AID 2284032).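 For AC50: fitted as a decrease in burst spike percentage below DMSO baseline.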 A digest of the protocol:
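Value is trapezoidal AUC over recordings on days 5, 7, 9 and 12 of the well-mean fraction of spikes falling in single-electrode bursts; rat cortical cultures exposed continuously from plating, treatment renewed DIV 5 and 9, fitted downward against DMSO.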

For assay [7], the target named is Estrogen receptor (Homo sapiens) (UniProt P03372). The assay can be described thus: CCTE_Deisenroth_AIME_384WELL_LUC_Active: CCTE's 384-well Estrogen Receptor Transactivation Assay with AIME metabolic competence (ERTA luciferase; metabolism positive), Deisenroth Lab (AID 2284030; active = hit-call score of the fitted dose curve at least 0.9, where 1 is the maximum). The method in brief: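 AIME metabolism-positive mode: chemicals 0.002 - 200 uM, 2 h with alginate-bound PB/BNF-induced rat S9 → medium to VM7Luc4E2 ERTA, 24 h → luciferase. Positive fit vs 17beta-estradiol; n=4 typical.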

Results filed as inconclusive are left out. The source made the active and inactive calls. Rule for the calls, unless noted: active = hit-call score of the fitted dose curve at least 0.9, where 1 is the maximum; inactive = score below 0.9.

Chain of Estrogen receptor (Homo sapiens) (P03372 whole entry, looked up): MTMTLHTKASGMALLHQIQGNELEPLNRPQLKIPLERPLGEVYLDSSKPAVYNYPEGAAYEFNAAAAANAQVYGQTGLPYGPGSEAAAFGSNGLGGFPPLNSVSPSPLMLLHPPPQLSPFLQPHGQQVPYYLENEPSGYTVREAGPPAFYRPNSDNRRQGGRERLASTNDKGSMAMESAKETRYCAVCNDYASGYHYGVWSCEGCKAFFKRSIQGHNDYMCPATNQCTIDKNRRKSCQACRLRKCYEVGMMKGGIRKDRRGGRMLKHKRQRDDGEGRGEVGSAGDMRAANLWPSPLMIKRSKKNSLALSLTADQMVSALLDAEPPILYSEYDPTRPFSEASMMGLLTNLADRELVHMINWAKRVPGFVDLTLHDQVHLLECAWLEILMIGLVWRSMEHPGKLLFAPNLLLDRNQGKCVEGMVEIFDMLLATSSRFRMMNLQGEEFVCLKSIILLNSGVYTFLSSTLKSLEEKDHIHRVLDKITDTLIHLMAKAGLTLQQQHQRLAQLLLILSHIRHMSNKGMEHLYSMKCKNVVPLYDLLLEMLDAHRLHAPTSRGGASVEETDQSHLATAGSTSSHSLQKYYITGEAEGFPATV

For the molecule `O=c1[nH]c2ccccc2n1C1CCN(CCCC(c2ccc(F)cc2)c2ccc(F)cc2)CC1`, the values for the AC50 in assay [1], in assay [2] and in assay [3] were 77.9 µM (active), 60.9 µM (active) and 94.7 µM (active), respectively.
As for `O=C(O)COc1cc(Cl)c(Cl)cc1Cl`, the outcome in assay [1], in assay [2] and in assay [3] was inactive.
Take `Cc1cccc(C)c1NC(=O)CN1CCCC1=O`: the outcome in assay [1], in assay [2] and in assay [3] was inactive.
`CC1CC(=O)O1` (stereo not drawn): the result in assay [1] and in assay [2] was inactive.
Consider `O=C(CBr)c1ccc(O)cc1`, for which the molecule was called inactive in assay [4].
For `C=CC(F)(C(F)(F)F)C(F)(F)C(F)(F)F` (stereo not drawn), the result in assay [5] and in assay [6] was inactive.
Take `O=C(O)C1(c2ccc3c(c2)OC[C@H](Cc2ccc(-c4ccccc4)cc2)[C@H]3O)CCCC1`: the outcome in assay [1] and in assay [3] was inactive.
In the case of `C[CH2][Hg][S]c1ccccc1C(=O)O`, the AC50 in assay [1] was 49.1 µM (active); in assay [3], 50 µM (active).
Turning to `FC(F)OCC(F)(F)C(F)(F)F`, the outcome in assay [5] and in assay [6] was inactive.
As to `O=c1[nH]c(=O)n(Cl)c(=O)n1Cl`, in assay [4], the result was inactive.
Regarding `CNC(=O)O/N=C/C(C)(C)S(C)(=O)=O`, the outcome in assay [1], in assay [3], in assay [7] and in assay [4] was inactive.
`Cc1cc(Cl)ccc1N`: the result in assay [1] and in assay [3] was inactive.
In the case of `COc1ccccc1N`, the result in assay [1] and in assay [3] was inactive.
Consider `CCN(CCO)CCO`, for which the result in assay [7] and in assay [4] was inactive.
Take `NC(=O)c1ccc(N)nc1`: the AC50 is 9.03 µM (active) in assay [5] and 5.88 µM (active) in assay [6].
Turning to `CC(O)(CS(=O)(=O)c1ccc(F)cc1)C(=O)Nc1ccc(C#N)c(C(F)(F)F)c1` (stereo not drawn), the outcome in assay [1] and in assay [3] was inactive.
As to `Brc1c(Br)c(Br)c(Oc2c(Br)c(Br)c(Br)c(Br)c2Br)c(Br)c1Br`, the result in assay [1] and in assay [3] was inactive.
With `CCOC(=O)c1ccccc1S(=O)(=O)NC(=O)Nc1nc(Cl)cc(OC)n1`, the result in assay [1] and in assay [3] was inactive.
Consider `Cc1cc(Cl)ccc1OC(C)C(=O)O` (stereo not drawn), for which the call in assay [7] and in assay [4] was inactive.
Consider `CC(C)O.CC(C)O.OCCN(CCO)CCO.OCCN(CCO)CCO.[Ti]`, for which the result in assay [1] and in assay [4] was inactive.
`CCOP(=S)(OCC)OP(=S)(OCC)OCC`: the outcome in assay [1] and in assay [3] was inactive.
Regarding `CCOc1ccc(N)cc1`, the call in assay [7] and in assay [4] was inactive.
On to `C[C@H]1C(=O)O[C@@H]2CCN3CC=C(COC(=O)[C@](C)(O)[C@]1(C)O)[C@H]23`, for which the outcome in assay [1] and in assay [3] was inactive.
In the case of `CCOc1cc(C=O)ccc1O`, the outcome in assay [1] and in assay [3] was inactive.
In the case of `N#CCC#N`, the result in assay [1], in assay [3], in assay [7] and in assay [4] was inactive.
As to `O=C1C[C@@H]2OCC=C3CN4CC[C@]56c7ccccc7N1[C@H]5[C@H]2[C@H]3C[C@H]46`, the result in assay [1] and in assay [3] was inactive.
For the molecule `CC(=O)C(F)(F)C(F)(F)F`, the outcome in assay [5] and in assay [6] was inactive.
Consider `C=CCOC(F)(C(F)(F)F)C(F)(F)F`, for which the molecule was called inactive in assay [5] and in assay [6].
For `O=S(=O)(F)C(F)(F)C(F)(F)C(F)(F)C(F)(F)F`, the outcome in assay [5] and in assay [6] was inactive.
`CC(C)=CC1C(C(=O)OCc2cccc(Oc3ccccc3)c2)C1(C)C` (stereo not drawn): the result in assay [1] and in assay [3] was inactive.
On to `CNC(=O)CSP(=O)(OC)OC`, for which the outcome in assay [1], in assay [3], in assay [5] and in assay [6] was inactive.
Consider `OC(Cc1ccccc1Cl)(Cn1[nH]cnc1=S)C1(Cl)CC1` (stereo not drawn), for which the outcome in assay [1] was inactive. In addition, the figures for the AC50 in assay [5] and in assay [6] were 20.8 µM (active) and 50 µM (active), respectively.
As for `CC(F)(F)CC(F)(F)F`, the call in assay [5] and in assay [6] was inactive.
Consider `Cc1cc(Cl)ccc1OCCCC(=O)O`, for which the result in assay [1], in assay [3] and in assay [4] was inactive.
`Oc1c(Cl)cc(Cl)cc1Cl`: the result in assay [1] and in assay [3] was inactive.
As for `Nc1ccc(N)cc1`, the result in assay [1] and in assay [3] was inactive.
For the molecule `O=[N+]([O-])c1cccc2ccccc12`, the outcome in assay [1] and in assay [3] was inactive.
As to `OC[C@@H](O)[C@H]1O[C@@H]2O[C@H](C(Cl)(Cl)Cl)O[C@@H]2[C@H]1O`, the result in assay [1] and in assay [3] was inactive.
For the molecule `O=CCCl`, the result in assay [1] and in assay [3] was inactive.
Turning to `COc1ccc(N)cc1`, the outcome in assay [4] was inactive.

The values are drawn from PubChem BioAssay (EPA / NIEHS).
